The inhibition is the change of the read-out against control, counted positive when it falls.

Experiment [1] is described as follows: antimalarial activity against Dd2 strain (AID 2302;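 active means growth inhibition above 50% at the single 2 µM test dose, taken to imply half-maximal potency below 2 µM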;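 further: 0% = DMSO untreated growth and 100% = chloroquine plus artemisinin killed control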). Particulars: P. falciparum Dd2 in RBCs, LDH growth readout, 72 h; at 2 µM; hits give high values.
The nature of experiment [2]: HepG2 cytotoxicity, primary screen, cytotoxicity control for P. falciparum antimalarial project, cell-based, ATP luminescence (AID 2303;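 active means inhibition above 50%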;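 further: 0% = DMSO wells and 100% = digitonin-killed cells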). Particulars: HepG2 viability, 24-48 h, at 10 µM, hits give high values.
Experiment [3] has as its target L-lactate dehydrogenase (Plasmodium falciparum (isolate CDC / Honduras)) (UniProt Q27743). Nature of the experiment: PfLDH activity inhibition – cell lysate, 3D7 strain, counter-screen for P. falciparum growth inhibition project (AID 2304).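 Further: 0% = vehicle and 100% = reference inhibitor.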 The conditions noted are these: P. falciparum 3D7 crude extract, LDH APAD/NBT absorbance; at 2 µM; hits give high values. Background: Counterscreens check selectivity or assay interference.

Experiment [4] in a line: inhibition of 3D7 malaria parasite growth – strain 3D7 (AID 2306).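 Further: 0% = DMSO wells and 100% = chloroquine plus artemisinin control wells.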 Particulars: P. falciparum 3D7 erythrocytic growth, LDH absorbance, 72 h; at 2 µM; hits give high values.
The target in experiment [5] is Calcium-dependent protein kinase 1 (Plasmodium falciparum (isolate 3D7)) (UniProt P62344). As to the kind of experiment: PfCDPK1 kinase inhibitors, biochemical, TCAMS library (AID 1159585; cut-off not given, nearly all actives have IC50 up to about 0.98 µM;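 further: inhibitors leave more ATP so luminescence rises with inhibition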). The conditions noted are these: recombinant PfCDPK1, Kinase-Glo ATP depletion luminescence.
Experiment [6] concerns the target Plasmodium falciparum protein kinase 6 (PK6, PF3D7_1337100) (UniProt Q8IDW1). As to the kind of experiment: PfPK6 kinase inhibitors, biochemical, TCAMS library (AID 1159586). The conditions noted are these: recombinant PfPK6, Kinase-Glo ATP depletion luminescence. On the technique in general: Kinase-Glo measures the ATP left after a reaction by luminescence.
For experiment [7], the target named is Protein kinase 7 (PK7), Plasmodium falciparum 3D7 (PF3D7_0213400) (UniProt Q7YTF7). As to the kind of experiment: inhibition of Plasmodium PK7 catalytic activity – biochemical, TCAMS antimalarial set, Kinase-Glo luminescence (AID 1159587). The conditions noted are these: recombinant PfPK7, Kinase-Glo ATP depletion luminescence.
The target of experiment [8] is Calcium-dependent protein kinase 4 (Plasmodium falciparum (isolate 3D7)) (UniProt Q8IBS5). Nature of the experiment: PfCDPK4 kinase inhibitors, biochemical, TCAMS library (AID 1159588; cut-off not given, nearly all actives have IC50 up to about 0.91 µM). The conditions noted are these: recombinant PfCDPK4, Kinase-Glo ATP depletion luminescence.

A number with no mark means an inactive call. For part of these data: Entries with a potency or affinity are not part of this list. Activity calls are given as the source filed them. Unless noted, how the calls were made is not given here.

Sequence of Protein kinase 7 (PK7), Plasmodium falciparum 3D7 (PF3D7_0213400) (Q7YTF7 1-343): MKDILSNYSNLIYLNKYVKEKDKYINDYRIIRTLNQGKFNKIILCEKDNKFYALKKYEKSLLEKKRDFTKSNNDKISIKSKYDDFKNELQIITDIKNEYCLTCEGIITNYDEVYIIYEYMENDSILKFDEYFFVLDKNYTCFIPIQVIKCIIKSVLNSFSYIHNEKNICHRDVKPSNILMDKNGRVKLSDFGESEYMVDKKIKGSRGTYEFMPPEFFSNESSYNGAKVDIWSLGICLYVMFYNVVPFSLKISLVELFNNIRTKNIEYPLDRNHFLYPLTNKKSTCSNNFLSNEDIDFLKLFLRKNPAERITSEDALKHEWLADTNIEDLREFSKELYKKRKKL
Sequence of L-lactate dehydrogenase (Plasmodium falciparum (isolate CDC / Honduras)) (Q27743 whole entry, looked up): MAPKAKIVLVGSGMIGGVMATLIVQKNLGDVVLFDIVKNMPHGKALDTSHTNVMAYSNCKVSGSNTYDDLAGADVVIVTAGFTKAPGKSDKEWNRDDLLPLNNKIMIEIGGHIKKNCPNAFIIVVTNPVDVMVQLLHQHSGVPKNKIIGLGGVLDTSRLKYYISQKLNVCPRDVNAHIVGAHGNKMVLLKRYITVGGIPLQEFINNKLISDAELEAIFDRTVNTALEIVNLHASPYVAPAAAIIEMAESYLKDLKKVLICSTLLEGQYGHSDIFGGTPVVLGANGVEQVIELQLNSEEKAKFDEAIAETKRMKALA
Sequence of Calcium-dependent protein kinase 1 (Plasmodium falciparum (isolate 3D7)) (P62344 whole entry, looked up): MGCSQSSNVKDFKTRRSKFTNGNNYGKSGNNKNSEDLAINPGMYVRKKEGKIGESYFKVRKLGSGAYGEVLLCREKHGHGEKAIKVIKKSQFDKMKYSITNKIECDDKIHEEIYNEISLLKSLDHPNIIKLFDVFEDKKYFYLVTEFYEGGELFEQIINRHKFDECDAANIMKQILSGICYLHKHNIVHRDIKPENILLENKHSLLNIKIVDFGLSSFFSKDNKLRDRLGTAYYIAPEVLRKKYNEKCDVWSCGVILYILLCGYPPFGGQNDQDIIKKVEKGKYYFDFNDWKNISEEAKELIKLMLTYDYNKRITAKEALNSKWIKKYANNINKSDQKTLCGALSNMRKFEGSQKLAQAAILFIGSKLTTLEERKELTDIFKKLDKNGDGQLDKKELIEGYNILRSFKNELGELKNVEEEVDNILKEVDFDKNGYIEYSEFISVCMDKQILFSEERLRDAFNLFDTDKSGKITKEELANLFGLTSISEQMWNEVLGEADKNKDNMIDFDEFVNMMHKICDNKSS
Sequence of Plasmodium falciparum protein kinase 6 (PK6, PF3D7_1337100) (Q8IDW1 1-305): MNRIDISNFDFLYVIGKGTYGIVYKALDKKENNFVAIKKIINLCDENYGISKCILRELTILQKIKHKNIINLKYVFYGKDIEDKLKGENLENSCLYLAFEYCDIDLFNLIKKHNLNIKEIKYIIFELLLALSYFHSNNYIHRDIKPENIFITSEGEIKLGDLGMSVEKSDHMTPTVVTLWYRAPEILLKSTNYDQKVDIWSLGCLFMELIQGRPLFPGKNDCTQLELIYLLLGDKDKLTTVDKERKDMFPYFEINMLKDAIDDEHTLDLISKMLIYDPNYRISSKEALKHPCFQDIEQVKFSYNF
Sequence of Calcium-dependent protein kinase 4 (Plasmodium falciparum (isolate 3D7)) (Q8IBS5 whole entry, looked up): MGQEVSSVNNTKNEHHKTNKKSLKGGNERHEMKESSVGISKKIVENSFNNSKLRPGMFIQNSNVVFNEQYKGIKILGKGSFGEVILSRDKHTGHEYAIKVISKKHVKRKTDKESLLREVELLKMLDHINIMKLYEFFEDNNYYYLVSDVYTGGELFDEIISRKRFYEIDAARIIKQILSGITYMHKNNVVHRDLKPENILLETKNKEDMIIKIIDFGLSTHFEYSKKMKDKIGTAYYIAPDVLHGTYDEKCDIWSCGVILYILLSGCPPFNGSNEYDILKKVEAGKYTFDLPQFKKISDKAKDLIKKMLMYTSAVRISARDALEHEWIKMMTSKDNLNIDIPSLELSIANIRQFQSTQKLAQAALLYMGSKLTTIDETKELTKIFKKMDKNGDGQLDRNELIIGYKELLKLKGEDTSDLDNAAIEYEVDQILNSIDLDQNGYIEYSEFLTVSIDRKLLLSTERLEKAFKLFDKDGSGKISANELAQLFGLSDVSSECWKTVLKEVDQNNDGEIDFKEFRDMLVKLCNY

In the case of `O=C(NCCc1ccccc1)c1cc(-c2cccnc2)cnc1NCC1CC1`, the growth inhibition in experiment [1] is 35%; in experiment [4], 93% (active). Also, the values for the inhibition in experiment [2] and in experiment [3] were 3% and 6%, respectively. Also, the result in experiment [5], in experiment [6], in experiment [7] and in experiment [8] was inactive.
Turning to `CN1CCN(c2ccnc3ccc(NC(=O)Cc4ccc5ccccc5c4)cc23)CC1`, the growth inhibition is 89% (active) in experiment [1] and 100% (active) in experiment [4]. The inhibition in experiment [2] is 6%; in experiment [3], -2%. The result in experiment [5], in experiment [6], in experiment [7] and in experiment [8] was inactive.
`O=c1[nH]c(Cc2ccccc2)nc2ccc(Cl)cc12`: the figures for the growth inhibition in experiment [1] and in experiment [4] were 76% (active) and 92% (active), respectively. For the same compound, the inhibition in experiment [2] is 13%; in experiment [3], 3%. Besides, the result in experiment [5], in experiment [6], in experiment [7] and in experiment [8] was inactive.
On to `O=C(Nc1cccc(CN2CCCN(Cc3ccsc3)CC2)c1)c1ccc(-c2ccccc2)cc1`, for which the figures for the growth inhibition in experiment [1] and in experiment [4] were 11% and 90% (active), respectively. Further, the inhibition is 30% in experiment [2] and -4% in experiment [3]. The result in experiment [5], in experiment [6], in experiment [7] and in experiment [8] was inactive.
With `CN1CCN(CCCN(Cc2csc(-c3ccc(CNCc4ccccc4)cc3)n2)S(=O)(=O)c2ccc(F)cc2)CC1`, the results for the growth inhibition in experiment [1] and in experiment [4] were 80% (active) and 101% (active), respectively. Besides, the inhibition was 21% in experiment [2] and 3% in experiment [3]. For the same compound, the result in experiment [5], in experiment [6], in experiment [7] and in experiment [8] was inactive.
Regarding `Cn1nccc1C(=O)NCCNCc1ccc(-c2ccc(-c3nc4ccc(F)cc4[nH]3)cc2)cc1`, the growth inhibition in experiment [1] was 98% (active); in experiment [4], 101% (active). For the same compound, the values for the inhibition in experiment [2] and in experiment [3] were 28% and -5%, respectively. Besides, the result in experiment [5], in experiment [6], in experiment [7] and in experiment [8] was inactive.
As for `Cc1ccc(CN2CCN(Cc3cccc(NC(=O)c4ccc5ccccc5c4)c3)CC2)cc1C`, the growth inhibition in experiment [1] was 23%; in experiment [4] it was 89% (active). Further, the inhibition in experiment [2] is 62% (active); in experiment [3] it was -4%. The result in experiment [5], in experiment [6], in experiment [7] and in experiment [8] was inactive.
With `COc1ccc2ncc(F)c([C@H](O)CN3CCC(NCc4ccc5c(c4)NC(=O)CS5)CC3)c2c1`, the growth inhibition was 98% (active) in experiment [1] and 102% (active) in experiment [4]. The inhibition was 7% in experiment [2] and -13% in experiment [3]. Besides, the outcome in experiment [5], in experiment [6], in experiment [7] and in experiment [8] was inactive.
In the case of `COc1cccc(C(=O)Nc2sc3c(c2C(N)=O)CCCC3)c1OC`, the growth inhibition in experiment [1] is 8%; in experiment [4], 99% (active). Further, the inhibition in experiment [2] is 6%; in experiment [3] it was -2%. For the same compound, the result in experiment [5], in experiment [6], in experiment [7] and in experiment [8] was inactive.
Take `Cc1cc(NC(=O)c2cccs2)ccc1OC1CCN(Cc2ccccc2)CC1`: the growth inhibition in experiment [1] is 91% (active); in experiment [4] it was 95% (active). For the same compound, the inhibition in experiment [2] was 10%; in experiment [3], 4%. The result in experiment [5], in experiment [6], in experiment [7] and in experiment [8] was inactive.
On to `CC(=O)Nc1ccc(NC(=O)c2cc(-c3ccc(C)cc3O)n[nH]2)cc1`, for which the growth inhibition in experiment [1] was 78% (active); in experiment [4] it was 101% (active). The figures for the inhibition in experiment [2] and in experiment [3] were -3% and -6%, respectively. Further, the result in experiment [5], in experiment [6], in experiment [7] and in experiment [8] was inactive.
With `Nc1nc(N)c2c(n1)CCC(c1ccccc1)C2` (stereo not drawn), the growth inhibition in experiment [1] is -1%; in experiment [4] it was 93% (active). Besides, the inhibition was 55% (active) in experiment [2] and 1% in experiment [3]. Also, the result in experiment [5], in experiment [6], in experiment [7] and in experiment [8] was inactive.
As for `COc1cccc(NC(=O)Nc2ccc(C)c(-c3ccc(C(=O)Nc4ccncc4)cc3)c2)c1`, the growth inhibition in experiment [1] was 64% (active); in experiment [4], 99% (active). The inhibition in experiment [2] was 45%; in experiment [3], 1%. The outcome in experiment [5], in experiment [6], in experiment [7] and in experiment [8] was inactive.
In the case of `COc1cccc2sc(N3CCN(C(=O)c4ccc([N+](=O)[O-])o4)CC3)nc12`, the growth inhibition in experiment [1] was 67% (active); in experiment [4], 95% (active). Also, the results for the inhibition in experiment [2] and in experiment [3] were -17% and 1%, respectively. The outcome in experiment [5], in experiment [6], in experiment [7] and in experiment [8] was inactive.
`CCOc1ccc(N2C(N)=NC(N)=NC2(C)C)cc1`: the growth inhibition was -2% in experiment [1] and 95% (active) in experiment [4]. Besides, the inhibition in experiment [2] is 10%; in experiment [3], 0%. In addition, the outcome in experiment [5], in experiment [6], in experiment [7] and in experiment [8] was inactive.
As for `C=Cc1cc(NC(=O)N2CCc3cc(OC)c(C(F)(F)F)cc32)cc(-c2cccnc2)c1`, the results for the growth inhibition in experiment [1] and in experiment [4] were 20% and 92% (active), respectively. Besides, the inhibition was 7% in experiment [2] and -2% in experiment [3]. For the same compound, the outcome in experiment [5], in experiment [6], in experiment [7] and in experiment [8] was inactive.
Turning to `CC(NC(=O)c1ccc(O)c(-c2ccc(Cl)c(Cl)c2)c1)C(=O)NCCN1CCOCC1` (stereo not drawn), the growth inhibition in experiment [1] is 7%; in experiment [4] it was 87% (active). The results for the inhibition in experiment [2] and in experiment [3] were 2% and -3%, respectively. The outcome in experiment [5], in experiment [6], in experiment [7] and in experiment [8] was inactive.
On to `CCCCN(CCCC)CCNC(=O)c1cc(OC(F)(F)F)ccc1O`, for which the results for the growth inhibition in experiment [1] and in experiment [4] were 90% (active) and 93% (active), respectively. The inhibition in experiment [2] is 8%; in experiment [3], -8%. Moreover, the outcome in experiment [5], in experiment [6], in experiment [7] and in experiment [8] was inactive.
For `CCOC(=O)N1NC(=O)N(c2ccccc2)C1(c1ccccc1)c1ccccc1`, the values for the growth inhibition in experiment [1] and in experiment [4] were 82% (active) and 96% (active), respectively. Also, the inhibition in experiment [2] was 5%; in experiment [3], 6%. Besides, the outcome in experiment [5], in experiment [6], in experiment [7] and in experiment [8] was inactive.
Regarding `OC(CNCc1ccccc1OCc1ccccc1)c1cc(C(F)(F)F)cc(C(F)(F)F)c1` (stereo not drawn), the growth inhibition is 99% (active) in experiment [1] and 100% (active) in experiment [4]. Moreover, the inhibition in experiment [2] and in experiment [3] was 3% in each case. In addition, the result in experiment [5], in experiment [6], in experiment [7] and in experiment [8] was inactive.
On to `CCCCc1cc(NC2CCN(C)CC2)nc(Nc2ccccc2)n1`, for which the growth inhibition in experiment [1] is 29%; in experiment [4] it was 103% (active). The inhibition in experiment [2] is 7%; in experiment [3], -2%. For the same compound, the outcome in experiment [5], in experiment [6], in experiment [7] and in experiment [8] was inactive.

For the origin of these results see PubChem BioAssay.
